Key:
Assay type in all cases: functional
[1] = biological target: Solute carrier family 2, facilitated glucose transporter member 1 (Homo sapiens) (UniProt P11166); assay: ST_JUDE_LEISH: Cytotoxicity at 2uM final concentration against transgenic Leishmania Mexicana promastigotes LmGLUT1 that are glucose transport deficient and complemented with the human glucose transporter GLUT1. Activity is measured by DNA content using SYBR green in vitro
[2] = biological target: Hexose transporter 1 (Plasmodium falciparum) (UniProt O97467); assay: ST_JUDE_LEISH: Cytotoxicity at 2uM final concentration against transgenic Leishmania Mexicana promastigotes LmPfHT that are glucose transport deficient and complemented with the Plasmodium falciparum hexose transporter. Activity is measured by DNA content using SYBR green in vitro
[3] = biological target: Glucose transporter (Leishmania mexicana) (UniProt O61059); assay: ST_JUDE_LEISH: Cytotoxicity at 2uM final concentration against transgenic Leishmania Mexicana promastigotes LmGT2 that are glucose transport deficient and complemented with the L. Mexicana glucose transporter 2. Activity is measured by DNA content using SYBR green in vitro

Sequence of Solute carrier family 2, facilitated glucose transporter member 1 (Homo sapiens) (P11166 whole entry): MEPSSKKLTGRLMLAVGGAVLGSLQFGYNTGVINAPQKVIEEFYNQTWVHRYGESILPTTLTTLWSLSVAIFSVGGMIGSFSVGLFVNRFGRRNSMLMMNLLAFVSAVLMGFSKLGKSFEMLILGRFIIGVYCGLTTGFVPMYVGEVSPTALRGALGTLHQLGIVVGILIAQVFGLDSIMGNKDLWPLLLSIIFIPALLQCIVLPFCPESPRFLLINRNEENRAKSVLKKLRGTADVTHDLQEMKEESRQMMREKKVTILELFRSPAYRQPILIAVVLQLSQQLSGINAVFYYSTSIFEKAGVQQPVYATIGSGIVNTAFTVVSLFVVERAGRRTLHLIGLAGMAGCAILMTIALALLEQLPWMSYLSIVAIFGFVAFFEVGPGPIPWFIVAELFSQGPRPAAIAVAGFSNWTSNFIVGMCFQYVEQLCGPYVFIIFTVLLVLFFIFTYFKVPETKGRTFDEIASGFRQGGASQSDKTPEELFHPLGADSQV

SMILES	inhibition [1]	inhibition [2]	inhibition [3]
COc1ccc2c(=NN=Cc3ccc(OC)c4ccccc34)cc(C)[nH]c2c1	0.09%	1.71%	1.11%
c1ccc(-n2ncc(CNCc3ccc(-c4cccc(-c5nc6ccccc6[nH]5)c4)cc3)n2)cc1	1.76%	1.26%	-2.38%
Cc1cccc2nc(-c3ccc(-c4ccc(NC(=O)Nc5ccc(Cl)c(Cl)c5)cc4)cc3)[nH]c12	2.18%	1.99%	1.71%
CCOc1cc(CC)ccc1C1CCN(CCN2CCC(CNC(=O)c3ccc(-c4ccc(C#N)cc4)cc3)CC2)CC1	16.2%	13%	13.1%
O=C(Nc1ccc2c(c1)CCCN2S(=O)(=O)c1cccs1)c1cc([N+](=O)[O-])ccc1Cl	5%	8.25%	3.5%
CNCCCNCc1ccc(-c2ccc(F)c(Cl)c2)o1	0.54%	1.28%	0.56%
O=C1CCCN1CCCNCc1ccc(-c2cccc(-c3nc4cc(F)ccc4[nH]3)c2)cc1	-2.56%	-0.8%	-2.7%
COc1ccc(NC(=O)/C=C/c2ccc(Cl)c(Cl)c2)cc1N1CCN(C)CC1	9.73%	4.85%	6.48%
CN(C)CCN(Cc1ccc(-c2ccc(CNCCc3ccccc3)cc2)nc1)C(=O)CCC1CCCC1	3.68%	6.87%	6.39%
CC(C)CNCc1cccc(-c2ccc(CN(CCCN3CCN(C)CC3)C(=O)/C=C/c3ccccc3)cc2)c1	2.92%	3.29%	3.9%
CCOc1cc(C)ccc1C1CCN(CCCCNC(=O)c2coc(-c3ccc(Cl)cc3)c2)CC1	0.96%	3.18%	2.06%
COCCNCc1ccc(-c2ccc(CNc3ccc4ncccc4c3)cc2)cc1	2%	4.18%	1.36%
Cc1ccc(Nc2nc(N/N=C/c3cc4c(cc3Br)OCO4)nc(Nc3ccc([N+](=O)[O-])cc3)n2)cc1C	1.58%	2.19%	4.71%
N=C(N)c1ccc2[nH]c(SCc3ccccc3)nc2c1	1.18%	1.38%	0.24%
NC(=O)c1ccc(NCC(=O)Nc2cccc(-c3cccc(-c4nc5cc(F)ccc5[nH]4)c3)c2)cc1	-0.29%	1.39%	-1.25%
COc1ccc(-n2c(=O)c3c(n4c(SC(C)C)nnc24)-c2ccccc2CC32CCCCC2)cc1	1.32%	1.21%	0.1%

SMILES	inhibition [1]	inhibition [2]	inhibition [3]
CCc1ccc(CN(CCCOc2cccc(CC(=O)NCc3c[nH]cn3)c2)Cc2ccc(-n3ccnc3)cc2)cc1	2.55%	2.84%	3.08%
CC(Cc1ccc(CN(CC(N)=O)Cc2ccc(CC(C)NCCc3cccc(Cl)c3)cc2)cc1)NCCc1cccc(Cl)c1 (stereo not drawn)	3.67%	-0.2%	7.2%
CCN(CC)/C(=N/C(=N)NCc1ccc(Cl)cc1Cl)NCCCCCCN/C(=N\C(=N)NCc1ccc(Cl)cc1Cl)N(CC)CC	1.61%	1.69%	1.51%
CCCNC(=O)Nc1ccc(N(C)c2ccnc(NC3CC3)n2)cc1	7%	5.59%	5.87%
c1cc(CNCCN2CCNCC2)cc(-c2cccc(-c3nc4ccccc4[nH]3)c2)c1	1.08%	1.4%	0.14%
COc1ccc(Cl)cc1NC(=O)C(C)Nc1ccc(-c2ccccc2)cc1 (stereo not drawn)	2.84%	2.75%	5.12%
COc1ccc(NC(=O)/C=C/c2ccc(-c3ccc(-c4noc(C)n4)cc3)cc2)cc1OCCN(C)C	-0.19%	2.25%	0.27%
CCc1cn2c3c(cc(C(=O)N[C@@H](Cc4ccccc4)[C@H](O)CNC4CCCCC4)cc13)N(CC)S(=O)(=O)CC2	-0.63%	0.33%	-3.68%
Cc1cccc2nc(-c3ccc(-c4ccc(CN5CCC(CCN6CCCCC6)CC5)cc4)cc3)[nH]c12	8.93%	7.95%	-1.41%
CCN(CC)CCCNc1ncc2c(-c3ccc(NC(=O)Nc4cc(C(F)(F)F)ccc4F)c(F)c3)nn(C)c2n1	-0.37%	-0.41%	-1.03%
COc1nc2c(CCN3CC[C@H](NCc4cc(C#N)c5c(c4)OCCO5)[C@H](O)C3)ccnc2cc1F	14.4%	18%	3.29%
c1ccc(CCNCc2ccc(-c3cccc(-c4nc5ccccc5[nH]4)c3)cc2)nc1	3.95%	3.7%	3.79%
COc1ccc(C=C2SC(=N)N(c3ccccc3OC)C2=O)cc1	6.44%	5.54%	6.86%
Cc1cc2nc(-c3ccc(C(=O)NCc4ccc(C(C)(C)C)cc4)cc3)[nH]c2cc1C	3.51%	2.34%	-0.6%
C=CCOc1ccccc1CNCC(O)c1cc(Br)cs1 (stereo not drawn)	1.55%	2.37%	2.43%

Source: ChEMBL document CHEMBL3433997, “St. Jude Leishmania screening dataset” (2016)
